About 83,000 compounds went through this panel and 20% of them were active in at least one assay; those are over-represented in the sample as a whole.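 Results are percent growth after 48 hours of single-concentration exposure. 100 means growth as in untreated cells, lower positive values show inhibition; negative values down to -100 show cell death.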 The source made the active and inactive calls. Rule for the calls: active = growth percent below 10; inactive = the rest.

This is an account of results in PubChem BioAssay (NCI).

For the experiment, the system named is SK-OV-3 ovarian. As to the kind of experiment: NCI-60 one-dose screen, 48 h (100 = growth as untreated, 0 = no growth, -100 = all killed). Particulars: 10 µM unless noted.
In the case of `COc1cc2c(cc1O)CC[C@@H]1[C@@H]2CC[C@]2(C)[C@@H](NCCN(C)C)CC[C@@H]12`, the growth is -90% (active).
In the case of `COc1cccc2c1C(=O)c1c(O)c3c(c(O)c1C2=O)C[C@](O)(C(=O)CO)C[C@H]3O[C@@H]1C[C@@H](NC(=O)CCCN(C)C2(c3ccc(F)cc3)CC3CCC2C3)[C@H](O)[C@@H](C)O1` (stereo partly drawn) it was 84.4% (inactive); in that of `O=c1cc(CSc2nnc(SCc3cc(=O)oc4c3ccc3ccccc34)o2)c2ccc3ccccc3c2o1`, 98.8% (inactive).
With `COc1cc2c(cc1O)CC[C@@H]1[C@@H]2CC[C@]2(C)[C@@H](OCCN(C)C)CC[C@@H]12`, the growth is 63% (inactive).
With `COc1ccc(-c2nnc(SCC(=O)c3ccc(Cl)cc3)o2)cc1`, the growth was 104% (inactive).
Next, `NC(=NCCCOc1ccc(Cl)cc1)Nc1ccc(C(F)(F)F)cc1`: 78.1% (inactive).
Turning to `CCCCC[C@H]1C/C=C2/C(=O)C=C[C@@H]2C/C=C\CCCC(=O)O1`, the growth is -11.6% (active).
In the case of `CNC(=O)c1cc(Oc2ccc(NC(=O)Nc3ccc(Cl)c(OC(F)(F)F)c3)c(F)c2)ccn1`, the growth was 64.9% (inactive).
In the case of `COc1ccc2c(c1)C(=O)/C(=C/c1cccnc1)CC2` it was 101% (inactive).
For the compound `COc1cccc(-c2nc(SCC(=O)Nc3ccc(C(=O)/C=C/c4ccc(OC)c(OC)c4)cc3)[nH]c(=O)c2C#N)c1`, the growth is 90.5% (inactive).
In the case of `CCCn1c(=O)[nH]c(N)c([C@H]2c3ccccc3Oc3[nH]c(=O)n(CCC)c(=O)c32)c1=O` it was 104% (inactive); in that of `C=C1C(=O)O[C@H]2[C@H]1CC/C(COC(=O)NCc1ccc(OC)c(OC)c1)=C\CC[C@@]1(C)O[C@@H]21`, 101% (inactive).
Consider `N#CN1CC[C@H](C(=O)Nc2cc3cc(C(N)=O)ccc3cn2)C1`, for which the growth is -10.2% (active).
`O=C1c2c(O)cc(O)cc2-c2c(-c3ccc(O)cc3)oc3cc(O)cc1c23`: the growth is 15.7% (inactive).
In the case of `O=C1/C(=C/c2ccccc2O)N=C2SCCCN12` it was 100% (inactive).
Next, `COc1ccc(CN2c3ccccc3Sc3ccccc32)c(C(F)(F)F)c1`: 17.8% (inactive); `COc1ccc(-c2nc(SCC(=O)Nc3ccc(C(=O)/C=C/c4ccc(Cl)cc4)cc3)[nH]c(=O)c2C#N)cc1`: 96.2% (inactive).
Consider `COc1ccc2c(c1)CC/C(=C\c1cncc(Br)c1)C2=O`, for which the growth was 99.7% (inactive).
Consider `COc1ccc2c(c1)C(=O)/C(=C/c1ccccn1)CC2`, for which the growth is 98% (inactive).
In the case of `Cc1nc(Nc2ccc(F)c(Cl)c2)sc1C(=O)O` it was 17.4% (inactive).
In the case of `CCOC(=O)c1sc(Nc2ccc(Cl)cc2)nc1C` it was 20.3% (inactive); in that of `CC(=O)c1cc(C(=O)c2ccc3c(c2)Sc2ccccc2N3)n2ccccc12`, 9.84% (active).
Consider `CC(=O)O[C@H]1C(=O)[C@@]2(C)[C@H]([C@H](OC(=O)c3ccccc3)[C@]3(O)C[C@H](OC(=O)[C@H](OC(=O)CCC(=O)OC4CCC(S/N=C(N)/N=C(\N)N(C)C)CC4)[C@@H](NC(=O)c4ccccc4)c4ccccc4)C(C)=C1C3(C)C)[C@]1(OC(C)=O)CO[C@@H]1C[C@@H]2O` (stereo partly drawn), for which the growth is 28.4% (inactive).
In the case of `CC(=O)OC[C@H]1O[C@H](OC(C)=O)[C@H](NC(=O)/C=C/CCl)[C@@H](OC(C)=O)[C@@H]1OC(C)=O` it was 57.2% (inactive); in that of `COc1cc(-c2nc(C(=O)NCC(=O)NO)nn2-c2ccc(Cl)cc2)cc(OC)c1OC`, 93.3% (inactive); in that of `C=C1C(=O)O[C@H]2[C@H]1CC/C(COC(=O)NCCc1ccc(OC)c(OC)c1)=C\CC[C@@]1(C)O[C@@H]21`, 99.3% (inactive).
Turning to `CC/C=C\C[C@H](O)C/C=C1/C(=O)C=C[C@@]1(C)C/C=C\CCCC(=O)OC`, the growth was 112% (inactive).
In the case of `Cc1ccc2oc(=O)cc(C3c4ccc([nH]4)C(c4cc(=O)oc5ccc(C)cc45)c4ccc([nH]4)C(c4cc(=O)oc5ccc(C)cc45)c4ccc([nH]4)C(c4cc(=O)oc5ccc(C)cc45)c4ccc3[nH]4)c2c1` (stereo not drawn) it was -30.7% (active); in that of `COc1cccc2c1C(=O)c1c(O)c3c(c(O)c1C2=O)C[C@](O)(C(=O)CO)C[C@H]3O[C@@H]1C[C@@H](NC(=O)CCCCCN(C)C2(c3ccc(F)cc3)CC3CCC2C3)[C@H](O)[C@@H](C)O1` (stereo partly drawn), 79.5% (inactive).
As to `NC(=NCCCC1(c2ccccc2)CCCC1)Nc1ccc(Cl)cc1`, the growth is 89% (inactive).
Next, `CCC#CC[C@H](O)C/C=C1/C(=O)C=C[C@@H]1C/C=C\CCCC(=O)OC`: 35.5% (inactive); `O=c1oc2c(C(F)(F)F)cccc2cc1-c1csc(Nc2ccc(OCCF)cc2)n1`: 15.1% (inactive); `CNC(=O)c1cc(Oc2ccc(NC(=O)Nc3ccc(Cl)c(SC)c3)c(F)c2)ccn1`: 79.5% (inactive).
In the case of `c1ccc2[nH]c(-c3ccc(Nc4nc(N5CCCC5)nc5[nH]ncc45)cc3)nc2c1`, the growth is 22.2% (inactive).
Turning to `CC/C=C\C/C=C\C[C@H]1C/C=C2/C(=O)C=C[C@@H]2C/C=C\CCC(=O)O1`, the growth was 40.9% (inactive).
In the case of `COc1ccc(CN2c3ccccc3Sc3ccccc32)cc1O` it was 29.1% (inactive); in that of `CCOc1ccc(-n2nc(C(=O)Nc3cc(OC)c(OC)c(OC)c3)nc2-c2cc(OC)c(OC)c(OC)c2)cc1`, 99.7% (inactive).
In the case of `CC/C=C\C[C@H]1C/C=C2/C(=O)C=C[C@H]2C/C=C\CCCC(=O)O1` it was 37.3% (inactive).
